The target of the first experiment is T1, GST-Co-NF-kB (Capsaspora owczarzaki, UniProt F1ARL5 200-546).
T1 sequence: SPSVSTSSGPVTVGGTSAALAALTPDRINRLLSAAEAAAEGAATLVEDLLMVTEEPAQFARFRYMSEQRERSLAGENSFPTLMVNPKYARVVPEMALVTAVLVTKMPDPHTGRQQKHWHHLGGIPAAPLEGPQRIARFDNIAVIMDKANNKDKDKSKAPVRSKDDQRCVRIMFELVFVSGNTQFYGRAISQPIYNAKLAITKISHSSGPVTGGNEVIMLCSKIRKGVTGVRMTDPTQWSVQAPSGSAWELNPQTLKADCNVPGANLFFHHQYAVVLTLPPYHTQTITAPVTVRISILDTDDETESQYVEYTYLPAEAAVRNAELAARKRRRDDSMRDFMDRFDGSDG
Kind of experiment: protein-binding microarray (PBM); PBM: ~300 nM protein, 6 mM HEPES pH 7.8, 80 mM KCl, 0.5 mM EDTA, 0.5 mM EGTA, 6% glycerol, 35 ng/ul poly-dIdC, 1% milk, 1 h, room temperature; Ap Aiptasia and Nv Nematostella (sea anemones) / Co Capsaspora / Aq Amphimedon (sponge) / Dm Drosophila / Hu human; RHD is the Rel homology domain; high values mean tight binding. Conditions: dsDNA, one strand shown.
Chain of GST-Hu-p50 (P19838 7-356): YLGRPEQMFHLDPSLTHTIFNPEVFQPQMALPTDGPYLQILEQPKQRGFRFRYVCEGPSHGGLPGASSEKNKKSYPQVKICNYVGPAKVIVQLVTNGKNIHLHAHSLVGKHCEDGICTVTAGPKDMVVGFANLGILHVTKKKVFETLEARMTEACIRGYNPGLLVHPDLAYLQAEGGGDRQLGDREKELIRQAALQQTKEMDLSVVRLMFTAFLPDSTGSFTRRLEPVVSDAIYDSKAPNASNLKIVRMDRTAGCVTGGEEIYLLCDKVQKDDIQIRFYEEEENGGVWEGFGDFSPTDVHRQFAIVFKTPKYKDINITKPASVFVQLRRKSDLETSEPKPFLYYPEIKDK
As to “CCGATTAACATCATGTTTGCGGGTGATGTTAATCGGGTCTTGATTCGCTTGACGCTGCTG”, the binding signal was 1.02 z-score. Same read-out and setting: as for “CCGATTAACATCATATTGGGAAATGATGTTAATCGGGTCTTGATTCGCTTGACGCTGCTG”, the figure is 2.03 z-score.

On to “CCGATTAACATCAATTCCCAACCTGATGTTAATCGGGTCTTGATTCGCTTGACGCTGCTG”, for which the binding signal stood at 2.06 z-score.

For “CCGATTAACATCAGGAAGGGCGGTGATGTTAATCGGGTCTTGATTCGCTTGACGCTGCTG”, the binding signal is 1.08 z-score. On the same count and under the same terms, as for “CCGATTAACATCACCTGGTCGGGTGATGTTAATCGGGTCTTGATTCGCTTGACGCTGCTG”, the figure is 1.5 z-score; as for “CCGATTAACATCACGGAAAAAACTGATGTTAATCGGGTCTTGATTCGCTTGACGCTGCTG”, 1.37 z-score. In turn, “CCGATTAACATCACCCCGCATGCTGATGTTAATCGGGTCTTGATTCGCTTGACGCTGCTG” displayed a binding signal of 1.97 z-score. Still for that read-out and setting: as for “CCGATTAACATCACGGGCAGTGGTGATGTTAATCGGGTCTTGATTCGCTTGACGCTGCTG”, the figure is 1.25 z-score.

The next experiment concerns the target T2, GST-Dm-Relish (Drosophila melanogaster, UniProt Q94527 99-473).
T2 sequence: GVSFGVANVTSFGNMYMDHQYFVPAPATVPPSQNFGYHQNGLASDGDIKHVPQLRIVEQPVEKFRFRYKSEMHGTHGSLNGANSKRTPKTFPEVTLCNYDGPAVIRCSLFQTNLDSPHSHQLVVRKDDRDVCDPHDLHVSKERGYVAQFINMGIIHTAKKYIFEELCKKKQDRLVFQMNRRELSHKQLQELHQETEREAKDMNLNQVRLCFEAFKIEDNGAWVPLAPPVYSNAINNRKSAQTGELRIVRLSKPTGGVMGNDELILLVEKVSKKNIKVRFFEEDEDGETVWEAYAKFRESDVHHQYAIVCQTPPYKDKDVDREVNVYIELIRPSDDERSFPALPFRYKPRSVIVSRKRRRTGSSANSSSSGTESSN
The description is as above. Conditions: dsDNA, one strand shown.
The sequence “CCGATTAACATCACCGAAATTCCTGATGTTAATCGGGTCTTGATTCGCTTGACGCTGCTG” came in with a binding signal of 1.25 z-score. The same measure, in the same setting: as for “CCGATTAACATCACTCTTCTCGGTGATGTTAATCGGGTCTTGATTCGCTTGACGCTGCTG”, the figure is 1.33 z-score; as for “CCGATTAACATCACCAGGTTAGGTGATGTTAATCGGGTCTTGATTCGCTTGACGCTGCTG”, 1.36 z-score. Sequence “CCGATTAACATCAGGTCTTTCCATGATGTTAATCGGGTCTTGATTCGCTTGACGCTGCTG” yielded a binding signal of 1.02 z-score. On the same count and under the same terms, as for “CCGATTAACATCAGGTAAGTCCATGATGTTAATCGGGTCTTGATTCGCTTGACGCTGCTG”, the figure is 1.83 z-score; as for “CCGATTAACATCAGGAAAGTCCATGATGTTAATCGGGTCTTGATTCGCTTGACGCTGCTG”, 3.2 z-score.

Turning to “CCGATTAACATCACCTTGAACGGTGATGTTAATCGGGTCTTGATTCGCTTGACGCTGCTG”, the binding signal stood at 1.69 z-score. In turn, “CCGATTAACATCACCTGGTCGGGTGATGTTAATCGGGTCTTGATTCGCTTGACGCTGCTG” came in with a binding signal of 1.13 z-score. The same measure, in the same setting: as for “CCGATTAACATCACGGAATTCCATGATGTTAATCGGGTCTTGATTCGCTTGACGCTGCTG”, the figure is 1.4 z-score; as for “CCGATTAACATCAAAGGAATTTCTGATGTTAATCGGGTCTTGATTCGCTTGACGCTGCTG”, 1.13 z-score.

As for “CCGATTAACATCACGGAAATTCCTGATGTTAATCGGGTCTTGATTCGCTTGACGCTGCTG”, the binding signal came to 1.83 z-score.

As to “CCGATTAACATCAAAGAAATTCCTGATGTTAATCGGGTCTTGATTCGCTTGACGCTGCTG”, the binding signal was 1.96 z-score. “CCGATTAACATCATGATATCCGGTGATGTTAATCGGGTCTTGATTCGCTTGACGCTGCTG” showed a binding signal of 1.07 z-score. On the same count and under the same terms, as for “CCGATTAACATCACGGAAAAAACTGATGTTAATCGGGTCTTGATTCGCTTGACGCTGCTG”, the figure is 1.6 z-score.

For “CCGATTAACATCACGGAATTCCGTGATGTTAATCGGGTCTTGATTCGCTTGACGCTGCTG”, the binding signal came to 1.22 z-score. Take “CCGATTAACATCACAGCGTGAGGTGATGTTAATCGGGTCTTGATTCGCTTGACGCTGCTG”: the binding signal was 1.34 z-score. “CCGATTAACATCATTTCTTACGGTGATGTTAATCGGGTCTTGATTCGCTTGACGCTGCTG” came in with a binding signal of 1.25 z-score. The sequence “CCGATTAACATCACGGGCAGTGGTGATGTTAATCGGGTCTTGATTCGCTTGACGCTGCTG” showed a binding signal of 1.02 z-score.

Another experiment deals with T3, GST-Aq-NF-kB (Amphimedon queenslandica, UniProt A9Y5G7 2-389).
T3 sequence: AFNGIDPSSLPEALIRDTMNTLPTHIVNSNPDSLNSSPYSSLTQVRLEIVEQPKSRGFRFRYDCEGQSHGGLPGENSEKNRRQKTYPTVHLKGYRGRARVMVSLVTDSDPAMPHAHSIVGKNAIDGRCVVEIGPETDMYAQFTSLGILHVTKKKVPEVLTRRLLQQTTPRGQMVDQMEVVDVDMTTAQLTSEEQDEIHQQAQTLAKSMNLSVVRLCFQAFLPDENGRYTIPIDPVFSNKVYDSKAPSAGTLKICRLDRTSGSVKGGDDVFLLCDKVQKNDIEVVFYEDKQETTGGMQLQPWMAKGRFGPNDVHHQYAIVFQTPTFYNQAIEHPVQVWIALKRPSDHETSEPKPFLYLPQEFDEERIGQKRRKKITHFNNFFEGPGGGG
The description is as above. Conditions: dsDNA, one strand shown.
As to “CCGATTAACATCAGGTCTTTCCATGATGTTAATCGGGTCTTGATTCGCTTGACGCTGCTG”, the binding signal is 1.55 z-score. Still for that read-out and setting: as for “CCGATTAACATCAGGTAAGTCCATGATGTTAATCGGGTCTTGATTCGCTTGACGCTGCTG”, the figure is 2.33 z-score; as for “CCGATTAACATCAGGAAAGTCCATGATGTTAATCGGGTCTTGATTCGCTTGACGCTGCTG”, 3.71 z-score; as for “CCGATTAACATCACGGAATTCCATGATGTTAATCGGGTCTTGATTCGCTTGACGCTGCTG”, 1.3 z-score.

“CCGATTAACATCAAAGGAATTTCTGATGTTAATCGGGTCTTGATTCGCTTGACGCTGCTG”: the binding signal is 1.12 z-score. For “CCGATTAACATCACGGAAATTCCTGATGTTAATCGGGTCTTGATTCGCTTGACGCTGCTG”, the binding signal is 4.88 z-score. Sequence “CCGATTAACATCAAAGAAATTCCTGATGTTAATCGGGTCTTGATTCGCTTGACGCTGCTG” yielded a binding signal of 1.44 z-score. “CCGATTAACATCACGGAATTCCGTGATGTTAATCGGGTCTTGATTCGCTTGACGCTGCTG” showed a binding signal of 1.25 z-score.

Another experiment addresses GST-Hu-p50 (Homo sapiens, UniProt P19838 7-356). The description is as above. Particulars: dsDNA, one strand shown.
“CCGATTAACATCACCGAAATTCCTGATGTTAATCGGGTCTTGATTCGCTTGACGCTGCTG”: the binding signal came to 2.52 z-score.

In turn, “CCGATTAACATCAGGGCCAAAAATGATGTTAATCGGGTCTTGATTCGCTTGACGCTGCTG” had a binding signal of 1.38 z-score.

Take “CCGATTAACATCACCTTAGGTTTTGATGTTAATCGGGTCTTGATTCGCTTGACGCTGCTG”: the binding signal was determined as 1.04 z-score. Consider “CCGATTAACATCACCTAACTTGATGATGTTAATCGGGTCTTGATTCGCTTGACGCTGCTG”, for which the binding signal came to 1.66 z-score.

“CCGATTAACATCACCTTGTGATCTGATGTTAATCGGGTCTTGATTCGCTTGACGCTGCTG” had a binding signal of 1.21 z-score. On to “CCGATTAACATCACCTGAACTATTGATGTTAATCGGGTCTTGATTCGCTTGACGCTGCTG”, for which the binding signal amounted to 1.45 z-score.

“CCGATTAACATCATGTTTGCGGGTGATGTTAATCGGGTCTTGATTCGCTTGACGCTGCTG” registered a binding signal of 1.53 z-score. The sequence “CCGATTAACATCATATTGGGAAATGATGTTAATCGGGTCTTGATTCGCTTGACGCTGCTG” came in with a binding signal of 1.12 z-score. Same read-out and setting: as for “CCGATTAACATCAATTCCCAACCTGATGTTAATCGGGTCTTGATTCGCTTGACGCTGCTG”, the figure is 1.06 z-score. The same measure, in the same setting: as for “CCGATTAACATCACTCTTCTCGGTGATGTTAATCGGGTCTTGATTCGCTTGACGCTGCTG”, the figure is 1.72 z-score; as for “CCGATTAACATCAGGAAATTGCCTGATGTTAATCGGGTCTTGATTCGCTTGACGCTGCTG”, 1.3 z-score; as for “CCGATTAACATCACCAGGTTAGGTGATGTTAATCGGGTCTTGATTCGCTTGACGCTGCTG”, 3.09 z-score.

Consider “CCGATTAACATCATGGTGCTTAATGATGTTAATCGGGTCTTGATTCGCTTGACGCTGCTG”, for which the binding signal turned out to be 1.41 z-score. The sequence “CCGATTAACATCACCTTTTACATTGATGTTAATCGGGTCTTGATTCGCTTGACGCTGCTG” had a binding signal of 1.53 z-score. With “CCGATTAACATCAGAATTTTTCCTGATGTTAATCGGGTCTTGATTCGCTTGACGCTGCTG”, the binding signal turned out to be 1.1 z-score. The same measure, in the same setting: as for “CCGATTAACATCAGCAATGTAGGTGATGTTAATCGGGTCTTGATTCGCTTGACGCTGCTG”, the figure is 1.13 z-score. “CCGATTAACATCACCTTGAACGGTGATGTTAATCGGGTCTTGATTCGCTTGACGCTGCTG” came in with a binding signal of 2.74 z-score. On the same count and under the same terms, as for “CCGATTAACATCAGGAAGGGCGGTGATGTTAATCGGGTCTTGATTCGCTTGACGCTGCTG”, the figure is 1.07 z-score; as for “CCGATTAACATCACCTGGTCGGGTGATGTTAATCGGGTCTTGATTCGCTTGACGCTGCTG”, 2.04 z-score. As to “CCGATTAACATCACCCTCCAATTTGATGTTAATCGGGTCTTGATTCGCTTGACGCTGCTG”, the binding signal was 1.13 z-score. The same measure, in the same setting: as for “CCGATTAACATCACGTGTGTAGGTGATGTTAATCGGGTCTTGATTCGCTTGACGCTGCTG”, the figure is 1.87 z-score. Consider “CCGATTAACATCATGATATCCGGTGATGTTAATCGGGTCTTGATTCGCTTGACGCTGCTG”, for which the binding signal was determined as 1.11 z-score. Same read-out and setting: as for “CCGATTAACATCACGGAAAAAACTGATGTTAATCGGGTCTTGATTCGCTTGACGCTGCTG”, the figure is 1.36 z-score. For “CCGATTAACATCACCGAGTTAGTTGATGTTAATCGGGTCTTGATTCGCTTGACGCTGCTG”, the binding signal is 1.5 z-score.

Consider “CCGATTAACATCAGCAAATTTCCTGATGTTAATCGGGTCTTGATTCGCTTGACGCTGCTG”, for which the binding signal is 1.07 z-score. On the same count and under the same terms, as for “CCGATTAACATCACAGCGTGAGGTGATGTTAATCGGGTCTTGATTCGCTTGACGCTGCTG”, the figure is 1.16 z-score. Same read-out and setting: as for “CCGATTAACATCACCCCGCATGCTGATGTTAATCGGGTCTTGATTCGCTTGACGCTGCTG”, the figure is 1.34 z-score. As for “CCGATTAACATCATTTCTTACGGTGATGTTAATCGGGTCTTGATTCGCTTGACGCTGCTG”, the binding signal is 1.44 z-score. In turn, “CCGATTAACATCACGGGCAGTGGTGATGTTAATCGGGTCTTGATTCGCTTGACGCTGCTG” had a binding signal of 1.37 z-score.

These data come from PMC5700166.
